# MOR-DOR ag: agonists of human mu-delta opioid receptor heterodimerization; activation, % at 9.3 µM; cells, OPRM1-OPRD1 heterodimerization, luminescence; 340,000 compounds, 0.3% hits; AID 504326; P35372+P41143;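 also: 0% = vehicle-treated cells and 100% = reference agonist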
# Target sequence (P35372 whole entry, looked up): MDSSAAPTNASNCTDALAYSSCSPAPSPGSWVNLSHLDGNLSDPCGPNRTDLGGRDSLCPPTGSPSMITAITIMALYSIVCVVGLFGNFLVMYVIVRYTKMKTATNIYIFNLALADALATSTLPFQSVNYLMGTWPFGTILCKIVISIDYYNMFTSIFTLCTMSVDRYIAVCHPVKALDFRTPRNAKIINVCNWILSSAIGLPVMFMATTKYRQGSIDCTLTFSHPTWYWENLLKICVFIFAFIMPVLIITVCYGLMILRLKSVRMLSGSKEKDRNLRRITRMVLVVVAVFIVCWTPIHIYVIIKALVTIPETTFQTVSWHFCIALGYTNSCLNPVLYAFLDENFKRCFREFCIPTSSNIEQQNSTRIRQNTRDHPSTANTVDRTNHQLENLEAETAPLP
# Target sequence (P41143 whole entry, looked up): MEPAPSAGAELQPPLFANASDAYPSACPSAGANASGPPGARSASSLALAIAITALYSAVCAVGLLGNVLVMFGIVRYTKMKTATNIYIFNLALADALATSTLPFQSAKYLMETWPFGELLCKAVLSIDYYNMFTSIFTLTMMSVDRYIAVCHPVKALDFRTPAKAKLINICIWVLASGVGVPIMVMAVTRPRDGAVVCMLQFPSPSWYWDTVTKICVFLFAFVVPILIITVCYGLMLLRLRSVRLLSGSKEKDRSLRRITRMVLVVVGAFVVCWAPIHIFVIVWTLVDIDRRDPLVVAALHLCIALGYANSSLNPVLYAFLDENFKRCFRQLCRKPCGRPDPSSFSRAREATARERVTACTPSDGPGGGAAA
# HTR5A ag: HTR5A agonism, opioid heterodimer counter-screen | P47898 | HTR5A agonist assay, luminescence, cell-based | activation, % at 9.3 µM | 340,000 compounds, 0.61% hits | AID 504692; in the data active = activation mostly above about 9.5%, no sharp cut-off; inactive = mostly below about 7.6%;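 also: 0% = cells with vehicle only and 100% = reference agonist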
# HTR5A inv ctr: inverse agonist of human HTR5A in OPRM1-OPRD1 counter-screen | HTR5A cell line, luminescence, inverse agonism | AID 504634 | inhibition, % at 9.3 µM | P47898 | 340,000 compounds, 0.083% hits; in the data active = inhibition mostly above about 23%, no sharp cut-off; inactive = mostly below about 18%;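 also: 0% = cells with DMSO and 100% = no-cell wells with DMSO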
# OPRM1-OPRD1 inv: mu-delta opioid heterodimer inverse agonism; P35372+P41143; cell-based MOR-DOR heterodimer luminescence; inhibition, % at 9.3 µM; 340,000 compounds, 0.21% hits; in the data active = inhibition above about 22%, passing the limit was not always enough;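 also: 0% = cells with DMSO and 100% = wells without cells with DMSO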
# MOR-DOR ag conf: confirmation of human OPRM1-OPRD1 heterodimerization agonists; cells, MOR-DOR heterodimerization, luminescence complementation; AID 504904; shares compounds with MOR-DOR ag; activation, % at 9.3 µM; 830 compounds, 45% hits;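 also: 0% = vehicle-treated cells and 100% = reference agonist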
# HTR5A ag ctr2: HTR5A agonism, opioid heterodimer counter-screen | shares compounds with MOR-DOR ag | HTR5A agonist counterscreen, cell luminescence | activation, % at 9.3 µM | 830 compounds, 8% hits | AID 504905; in the data active = activation above about 17%;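 also: 0% = vehicle-treated cells and 100% = reference agonist response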
# Numbers without * were called inactive; i = inactive; . = no result given; + = active, no number. An excerpt weighted towards active compounds, which were near 1.1% of everything screened. Rule as the data show it, unless noted: active = activation above about 18%; inactive = the rest.
SMILES,MOR-DOR ag,HTR5A ag,HTR5A inv ctr,OPRM1-OPRD1 inv,MOR-DOR ag conf,HTR5A ag ctr2
Cc1ccc(C)c(OCC(=O)N(C)CC(=O)Nc2ccc(Cl)c(C(F)(F)F)c2)c1,-1,3,-21,3,.,.
COc1cc2c3nnc(-c4ccc(F)cc4)c-3cn(Cc3ccccc3F)c2cc1OC,19*,6,-22,-97,28*,6
CCOc1cc(/C=C2\CN(C)C/C(=C\c3ccc(O)c(OCC)c3)C2=O)ccc1O,-5,-5,16,22,.,.
N#Cc1ccccc1NC(=O)CSc1n[nH]c(=O)n1C1CC1,-1,8,-27,5,.,.
CCCN(CC(=O)Nc1ccccc1C)C(=O)CCCc1c[nH]c2ccccc12,-1,-2,6,5,.,.
CN(C)C(CNC(C(=O)Nc1ccc(F)cc1)c1ccccc1)c1ccccc1 (configuration not stated),230*,3,-8,i,0,3
COc1cc(/C=N/N=C2/C(=O)Nc3ccccc32)ccc1O,-3,-5,12,13,.,.
CN(C)CCCN(C(=O)c1ccc(S(=O)(=O)N2CCc3ccccc3C2)cc1)c1nc2ccc(F)cc2s1,655*,8,-29,i,+,16
COc1ccc(S(=O)(=O)/N=C2\C=C(Nc3ccc(O)cc3)C(=O)c3ccccc32)cc1,21*,0,0,-119,7,1
O=C(c1ccccn1)N(Cc1cccs1)C1(C(=O)NC2CCCCC2)CCCCC1,28*,-3,9,-132,0,3
CN(C)C(CNC(=O)c1ccc2ccccc2c1)c1ccco1 (configuration not stated),30*,1,-3,-158,33*,4
COc1ccc(Cl)cc1NS(=O)(=O)c1cccc(C(=O)NC2CCN(Cc3ccccc3)CC2)c1,18*,0,1,-76,26*,1
COc1ccc(C(CNC(=O)CSc2ccccc2C)N(C)C)cc1 (configuration not stated),115*,4,-11,i,112*,0
CCOC(=O)C1(CC2CCCCO2)CCN(Cc2ccc(OC)cc2F)CC1 (configuration not stated),48*,-3,8,-278,59*,3
COc1ccc(C(CNC(=O)C(Cc2ccccc2)NC(N)=O)N(C)C)cc1 (configuration not stated),23*,1,-2,-117,269*,-2
COC(=O)C1=C(C)NC(=S)NC1c1ccco1 (configuration not stated),-1,2,-5,5,.,.
Cc1ccc(S(=O)(=O)N2CCSCCSCCSCCSCC2)cc1,-1,2,-6,7,.,.
COC(=O)c1cccc(N2C(=O)C(Cl)=C(N3CCOCC3)C2=O)c1,-2,6,-43,9,.,.
COc1ccccc1NS(=O)(=O)c1cccc(C(=O)NCC(c2ccccc2OC)N2CCCC2)c1 (configuration not stated),-1,10,9,5,.,.
Cc1ccc(NC(=O)c2ncn(CCCN[C@H](C)c3cccc4ccccc34)n2)cc1C,85*,6,-22,-393,56*,-1
CCc1nc(SCC(=O)N2CCCCC2)c2c(=O)n(C)c(=O)n(C)c2n1,-1,-1,9,4,.,.
Cc1ccc2sc(N(CCCN(C)C)C(=O)c3ccc(S(=O)(=O)N(C)C)cc3)nc2c1C,-1,1,-7,4,.,.
CC(C)(C)OC(=O)N1CCC(c2c(C(=O)NC3CC3)cnn2-c2ccc(Cl)cc2)CC1,-2,-2,7,12,.,.
Cc1sc(NC(=O)CCS(=O)(=O)c2ccccc2)c(C#N)c1C,-1,0,-4,5,.,.
O=C(NCCc1ccccc1)C(c1cccs1)N(C(=O)CCl)c1ccc(Cl)cc1 (configuration not stated),87*,32*,-85,i,14,4
SMILES,MOR-DOR ag,HTR5A ag,HTR5A inv ctr,OPRM1-OPRD1 inv,MOR-DOR ag conf,HTR5A ag ctr2
COc1ccccc1CN(Cc1nc2ccccc2c(=O)[nH]1)S(=O)(=O)c1ccc2ccccc2c1,20*,-2,5,-120,-1,0
C[C@H](CO)N1C[C@H](C)[C@@H](CN(C)C(=O)NC2CCCCC2)Oc2c(NC(=O)c3ccncc3)cccc2C1=O,3,2,-4,-18,.,.
CC(=O)Nc1ccc(S(=O)(=O)Nc2nc3ccccc3nc2Nc2ccccc2)cc1,-1,5,-13,5,.,.
Cc1ccc(N2CCN(c3ccc(NCc4nc5ccccc5n4C)cc3)CC2)cc1,283*,-3,9,i,46*,30*
O=C(c1nc[nH]c1C(=O)N1CCN(c2ccccc2)CC1)N1CCN(c2ccccc2)CC1,-1,5,-16,7,.,.
O=S(=O)(c1ccc2c(c1)OCCO2)N1CCN(Cc2ccc3c(c2)OCO3)CC1,-3,-1,-7,16,.,.
COc1ccc(CNC[C@@H](CCCCN(C)Cc2ccc(OC)cc2)N2C[C@H](c3ccccc3)N(CCc3ccc(Cl)c(Cl)c3)C(=O)C2=O)cc1,81*,21*,-57,-473,127*,33*
Oc1ccc(/C=N/Nc2nc(-c3ccc(Cl)cc3)cc(C(F)(F)F)n2)cc1,24*,5,-14,-124,0,2
Cc1c(NC(=O)c2ccc([N+](=O)[O-])o2)cccc1-c1nc2ncccc2o1,3,1,-3,-18,.,.
O=S(=O)(Cc1ncc(C(F)(F)F)cc1Cl)c1ccccc1,-3,0,2,13,.,.
O=C(COc1ccc(Cl)cc1Cl)N/N=C/c1cccnc1,-1,1,-3,4,.,.
COc1ccc(/C=N/n2c(-c3ccco3)nc3ccccc3c2=O)cc1,41*,1,-23,-240,-5,-4
CCOc1ccc(/C=N/NC(=O)CC(=O)Nc2ccc(Cl)c(Cl)c2)cc1,21*,9,-32,-112,16,3
CSCCC(/C(O)=C(\C#N)c1nc2ccccc2[nH]1)N1C(=O)c2ccccc2C1=O (configuration not stated),58*,1,-2,-264,49*,1
O=C(Cc1ccc(S(=O)(=O)N2CCOCC2)s1)N1CCN(S(=O)(=O)c2ccc(Cl)cc2)CC1,-1,1,-3,3,.,.
Cc1ccc2c(c1)/C(=C/c1ccccc1C)C(=O)N2,6,2,-6,-30,.,.
CC(C)Cn1cnc2c(SCc3ccccc3)nc(N)nc21,-1,-1,6,7,.,.
CCOC(=O)C1Oc2ccccc2C(c2cccc3ccccc23)=C1C(=O)OC (configuration not stated),0,-2,9,1,.,.
Cn1c(SCC(=O)Nc2ccc(F)cc2)nc2c([nH]c3ccccc32)c1=O,25*,4,-12,-129,18*,5
[O-][n+]1c2ccccc2c2n1CCN1CCOC21c1ccc(Cl)cc1 (configuration not stated),1,7,-18,-3,.,.
